The panel holds about 83,000 compounds, 20% with a hit somewhere; the sample as a whole holds those more often.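 Note: values are percent growth. 100 is the growth of untreated cells, values between 100 and 0 indicate rising inhibition; between -100 and 0 indicates cell death.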 A number with no mark means an inactive call. Calls of active or inactive are those of the source. Rule for the calls: active = growth percent below 10; inactive = the rest.

Test systems include DU-145 prostate; K-562 leukemia; MALME-3M melanoma; MDA-MB-231 breast; RXF 393 renal; SF-268 CNS; SF-295 CNS; SF-539 CNS; UACC-257 melanoma; M14 melanoma.
Assay in all cases: NCI-60 one-dose screen, 48 h (100 = growth as untreated, 0 = no growth, -100 = all killed)
Common to all, as to conditions: 10 µM unless noted

In the case of `Nc1nc2c(s1)CCc1c-2c(Br)n(Cc2ccccc2)c1Br`, the growth in the assay on DU-145 prostate was 109%; in the assay on K-562 leukemia it was 15.4%; with MALME-3M melanoma, 37.8%; with MDA-MB-231 breast, 80.9%; in the assay with RXF 393 renal, 17.9%; in the assay with SF-268 CNS, 89.1%. The growth was 120% with SF-295 CNS, 93.4% in the assay on SF-539 CNS, 96.9% in the assay with UACC-257 melanoma and 91.8% with M14 melanoma.

Take `CCCCOC(=O)C1OC(Oc2ccc3c(C)cc(=O)oc3c2)[C@@H](OC(C)=O)C(OC(C)=O)C1OC(C)=O` (stereo not given in full): the growth with DU-145 prostate is 104%; in the assay with K-562 leukemia, 106%; with MALME-3M melanoma, 89.1%; in the assay on MDA-MB-231 breast, 104%; with RXF 393 renal it was 106%; in the assay on SF-268 CNS, 97.4%. Besides, the growth was 96.1% with SF-295 CNS, 96% with SF-539 CNS, 93.9% with UACC-257 melanoma and 93.9% in the assay on M14 melanoma.

As for `Cc1ccc(C)c2c1sc1nc3nc4sc5ccccc5n4c(=N)c3c(=O)n12`, the growth in the assay with DU-145 prostate was 108%; with K-562 leukemia, 132%; with MALME-3M melanoma, 143%; with MDA-MB-231 breast it was 93.5%; with RXF 393 renal, 122%; with SF-268 CNS, 95.6%. Besides, the growth is 104% in the assay on SF-295 CNS, 101% in the assay on SF-539 CNS, 129% in the assay on UACC-257 melanoma and 94.8% with M14 melanoma.

In the case of `CC(C)(C)CC(C)(C)N(CSc1ccc(Cl)cc1)CSc1ccc(Cl)cc1`, the growth is 73.8% in the assay with DU-145 prostate; 34.8% in the assay with K-562 leukemia; 82.1% with MALME-3M melanoma; 0.954% (active) in the assay on MDA-MB-231 breast; 66.2% in the assay on RXF 393 renal; 31.5% with SF-268 CNS. For the same compound, the growth in the assay with SF-295 CNS is 27.2%; in the assay with SF-539 CNS, 6.24% (active); with UACC-257 melanoma it was 63%; with M14 melanoma, 48.3%.

Turning to `CCOC(=O)c1sc(NC(=O)CN2CCC(Cc3ccccc3)CC2)nc1C`, the growth in the assay on DU-145 prostate was 102%; in the assay on K-562 leukemia, 93.9%; in the assay with MALME-3M melanoma, 82.4%; with MDA-MB-231 breast, 119%; with RXF 393 renal, 111%; in the assay on SF-268 CNS it was 106%. Besides, the growth in the assay with SF-295 CNS is 42.3%; in the assay with SF-539 CNS, 106%; in the assay with UACC-257 melanoma, 127%; with M14 melanoma, 101%.

Turning to `CCCCCCCCCCCCCCn1c2ccccc2c2c3c(c4c5cc(OC)ccc5oc4c21)C(=O)NC3=O`, the growth in the assay on DU-145 prostate was 111%; in the assay on K-562 leukemia, 111%; in the assay on MALME-3M melanoma, 115%; with MDA-MB-231 breast it was 111%; with RXF 393 renal it was 122%; in the assay on SF-268 CNS, 99.8%. In addition, the growth is 104% in the assay on SF-295 CNS, 97% with SF-539 CNS, 102% in the assay on UACC-257 melanoma and 101% with M14 melanoma.

On to `COc1ccc(-c2nc(Nc3ccc(F)cc3)nc(Nc3ccc4c(c3)nc(C)n4Cc3ccccc3)n2)cc1`, for which the growth with DU-145 prostate was 54.7%; in the assay with K-562 leukemia, 16.1%; with MALME-3M melanoma, 52.8%; in the assay with MDA-MB-231 breast, 31.2%; in the assay on RXF 393 renal, 35.7%; in the assay on SF-268 CNS it was 46.9%. The growth is 49% in the assay on SF-295 CNS, 67.8% with SF-539 CNS, 43.8% in the assay on UACC-257 melanoma and 38.9% in the assay on M14 melanoma.

Turning to `Cc1nc2cc(Nc3nc(Nc4ccc(F)cc4)nc(N4CCN(C)CC4)n3)ccc2n1Cc1ccccc1`, the growth in the assay with DU-145 prostate is 16.7%; with K-562 leukemia, 0.387% (active); in the assay on MALME-3M melanoma, -83.4% (active); with MDA-MB-231 breast, -73.3% (active); with RXF 393 renal it was -82.7% (active); in the assay on SF-268 CNS, 14.6%. The growth in the assay on SF-295 CNS was -62.5% (active); with SF-539 CNS, -95.9% (active); in the assay with UACC-257 melanoma it was -83.7% (active); in the assay with M14 melanoma, -73% (active).

On to `O=C1N/C(=C\c2ccccc2)c2ncccc21`, for which the growth in the assay on DU-145 prostate is 106%; with K-562 leukemia, 90.7%; with MALME-3M melanoma, 95.2%; in the assay with MDA-MB-231 breast it was 94.3%; with RXF 393 renal, 127%; in the assay on SF-268 CNS, 98.6%. Moreover, the growth in the assay with SF-295 CNS is 107%; in the assay with SF-539 CNS, 101%; in the assay on UACC-257 melanoma it was 100%; in the assay with M14 melanoma, 98.5%.

For `CCCCc1ccc(NC(=O)C(F)(F)F)cc1`, the growth in the assay on DU-145 prostate was 100%; in the assay on K-562 leukemia it was 85.8%; with MALME-3M melanoma, 140%; in the assay on MDA-MB-231 breast, 99.8%; in the assay with RXF 393 renal it was 93.4%; with SF-268 CNS, 83.9%. Also, the growth is 105% in the assay with SF-295 CNS, 100% with SF-539 CNS, 110% in the assay on UACC-257 melanoma and 105% in the assay on M14 melanoma.

As to `CCN(CC)c1ccc(/C=C(\C#N)c2cc3ccccc3[nH]2)cc1`, the growth in the assay on DU-145 prostate is 74.1%; with K-562 leukemia, 14.2%; in the assay on MALME-3M melanoma it was 71.7%; in the assay with MDA-MB-231 breast, 48.6%; with RXF 393 renal, 94%; in the assay with SF-268 CNS, 71.8%. The growth is 46.9% in the assay with SF-295 CNS, 58.3% in the assay with SF-539 CNS, 81.5% in the assay with UACC-257 melanoma and 29.6% in the assay on M14 melanoma.

As for `O=C1NC(=O)C2(CCCC2C(=O)O)N1` (stereo not given), the growth is 120% with DU-145 prostate; 98% with K-562 leukemia; 140% in the assay on MALME-3M melanoma; 105% with MDA-MB-231 breast; 117% with RXF 393 renal; 109% with SF-268 CNS. The growth with SF-295 CNS is 99.8%; in the assay with SF-539 CNS it was 101%; with UACC-257 melanoma, 86.7%; in the assay on M14 melanoma, 106%.

Take `Cn1c(=O)c(S(=O)(=O)c2ccccc2)cc2ccc3c(cnn3-c3ccc(Cl)cc3)c21`: the growth with DU-145 prostate was 82.9%; in the assay with K-562 leukemia, 91.6%; in the assay with MALME-3M melanoma, 85.1%; in the assay on MDA-MB-231 breast, 75.7%; with RXF 393 renal, 55.8%; in the assay with SF-268 CNS, 80.6%. Further, the growth with SF-295 CNS is 90.2%; in the assay on SF-539 CNS it was 45%; with UACC-257 melanoma, 83.4%; with M14 melanoma it was 83.7%.

Consider `O=C(O)CCN1CCN(c2cccc(Cl)c2)CC1`, for which the growth was 118% with DU-145 prostate; 99.8% in the assay with K-562 leukemia; 107% with MALME-3M melanoma; 116% with MDA-MB-231 breast; 105% in the assay on RXF 393 renal; 117% in the assay on SF-268 CNS. The growth in the assay with SF-295 CNS was 87.4%; with SF-539 CNS, 89.1%; in the assay on UACC-257 melanoma it was 94.6%; in the assay on M14 melanoma, 109%.
